Test results: PubChem BioAssay (EPA / NIEHS)
Records with an inconclusive call do not appear. Calls of active or inactive are those of the source. How the source made its calls: active means hit-call score of the fitted dose curve at least 0.9, where 1 is the maximum; inconclusive means response in the unintended direction; inactive means score below 0.9.

test: CCTE_Harrill_HTTr_CellCount_MCF7: CCTE's Cell Proliferation Assessment for the High-Throughput Transcriptomics (HTTr) Platform, Harrill Lab (AID 2284012);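 further: cells exposed to compound for six hours; intended direction is loss of nuclei count meaning fewer cells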
Summary of the method: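 MCF-7 cells were exposed for 6 h to an eight-point dilution series; Hoechst-labeled nuclei were counted by high content imaging. Curves were fitted bidirectionally against DMSO as negative control and baseline, with signal loss indicating reduced cell count.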

SMILES	outcome
CCCCC(C=O)CC (stereo not drawn)	inactive
CC(=O)OCCc1ccccc1	inactive
CC1=CCC(C(C)C)C=C1 (stereo not drawn)	inactive
COC(=O)C=Cc1ccccc1	inactive
O=C(O[C@@H]1Cc2c(O)cc(O)cc2O[C@@H]1c1cc(O)c(O)c(O)c1)c1cc(O)c(O)c(O)c1	inactive
CC(C=O)c1ccccc1 (stereo not drawn)	inactive
C=C(C)[C@@H]1CC=C(C)CC1	inactive
CCCCCCC=O	inactive
O=C(O)CCCC(=O)O	inactive
CC(C)(O)Cc1ccccc1	inactive
C=CCCCCCCCCC=O	inactive
N#Cc1ccc(C2CCCc3cncn32)cc1 (stereo not drawn)	inactive
CC(=O)CCC1=C(C)CCCC1(C)C	inactive
Cc1ccc(C)c(OCCCC(C)(C)C(=O)O)c1	inactive
CC(C)(CO)C(O)C(=O)NCCCO (stereo not drawn)	inactive
CC(=O)c1ccccc1O	inactive
O=C(OCc1ccccc1)c1ccc(O)cc1	inactive

SMILES	outcome
CCCCCCCO	inactive
CCCCOCC(C)O (stereo not drawn)	inactive
CC(=O)OC1CCCCC1C(C)(C)C (stereo not drawn)	inactive
CC=CC(=O)OCC(C)C	inactive
C=C[C@@]1(C)CC(=O)[C@]2(O)[C@@]3(C)[C@@H](O)CCC(C)(C)[C@@H]3[C@H](O)[C@H](OC(C)=O)[C@@]2(C)O1	inactive
CC(=O)OCC=C(C)C	inactive
CC(=O)CCC=C(C)C	inactive
CN(C)c1ccc2nc3ccc(=[N+](C)C)cc-3sc2c1	inactive
c1ccc2cnccc2c1	inactive
CCC(C)C(=O)OC (stereo not drawn)	inactive
CCCCC1C(=O)N(c2ccccc2)N(c2ccccc2)C1=O	inactive
Fc1ccc(Br)cc1	inactive
COc1cc(O)c(C(=O)c2ccccc2)cc1S(=O)(=O)O	inactive
CCC(C)c1ccccc1 (stereo not drawn)	inactive
Oc1ccc(-c2ccccc2)c(Cl)c1	inactive
CC(=O)c1ccc(S(=O)(=O)NC(=O)NC2CCCCC2)cc1	inactive
